# Test results as given in PubChem BioAssay (NCATS).
# Values joined by “and” are separate entries in the source; they are usually repeats but may differ in a detail not shown here. Equal entries are not always repeated. Inconclusive results are not listed. A call without a number means that no potency is given here. Active and inactive are the calls of the source. Calls come from the whole dose curve; as a rule, active = well fitted curve in the direction sought with a large enough effect; inconclusive = small, poorly fitted or top-dose-only effect, or another doubt; inactive = no such curve, though single readings can be large; an effect the other way counts as inactive or inconclusive.
# Experiment: qHTS of pediatric cancer cell lines to identify multiple opportunities for drug repurposing: Primary screen for Rh18 cells (AID 1347102); note: nearly all actives have a fitted effect of over 65% in size
# Conditions: Rh18 rhabdomyosarcoma viability, CellTiter-Glo luminescence, 48 h; series mostly up to 46 µM
# Outline: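 Cells (500-1,000/well) in growth media were settled 5 h at 37 degrees C, then given compounds for 48 h. Viability was read as CellTiter-Glo luminescence. Primary runs used MIPE at 11 points (0.78 nM-46 µM) and NPC at 8 points (0.59 nM-46 µM); follow-ups used 11 points.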
# Potency is the fitted concentration of half-maximal effect.
row,Compound,Potency
1,COc1c2occc2cc2ccc(=O)oc12,inactive
2,C[C@]12CCC(=O)C=C1CC[C@@H]1[C@H]2[C@@H](O)C[C@@]2(C)[C@H]1CC[C@]2(O)C(=O)CO,inactive
3,O=C(CCc1ccc(O)cc1)c1c(O)cc(O)cc1O,inactive
4,Cc1ncc([N+](=O)[O-])n1CC(C)O (stereo not drawn),inactive
5,Cc1cc(=O)c2c(O)c3c(O)cc(=O)c4c3c3c(cc(O)c1c23)C(C)(C)C=4O,inactive
6,CN(C)CCc1c[nH]c2ccc(Cn3cncn3)cc12,inactive
7,O=C(O)CCNC(=O)c1ccc(N=Nc2ccc(O)c(C(=O)O)c2)cc1,inactive
8,COCCCN1CCC(NC(=O)c2cc(Cl)c(N)c3c2OCC3)CC1,inactive
9,CCN(CC)C(=S)SSC(=S)N(CC)CC,33.2 nM (active) and 70 nM (active) and 376 nM (active)
10,CC1Cc2ccccc2N1NC(=O)c1ccc(Cl)c(S(N)(=O)=O)c1 (stereo not drawn),inactive
11,O=C(CS(=O)Cc1ccco1)NCC=CCOc1cc(CN2CCCCC2)ccn1 (stereo not drawn),inactive
12,O=P(O)(O)C(O)(Cn1ccnc1)P(=O)(O)O,inactive
13,COc1cc(C(C)=O)ccc1OCCCN1CCC(c2noc3cc(F)ccc23)CC1,inactive
14,CC1=C(C(=O)O)N2C(=O)[C@@H](NC(=O)[C@H](N)C3=CCC=CC3)[C@H]2SC1,inactive
15,Cc1ccc(NC(=O)c2ccc(CN3CCN(C)CC3)cc2)cc1Nc1nccc(-c2cccnc2)n1,inactive
16,CC[C@]1(O)C[C@H]2CN(CCc3c([nH]c4ccccc34)[C@@](C(=O)OC)(c3cc4c(cc3OC)N(C=O)[C@H]3[C@@](O)(C(=O)OC)[C@H](OC(C)=O)[C@]5(CC)C=CCN6CC[C@]43[C@@H]65)C2)C1,inactive
17,COc1ccccc1N1CCN(CCN(C(=O)C2CCCCC2)c2ccccn2)CC1,inactive
18,COc1ccc(C2(C#N)CCC(C(=O)O)CC2)cc1OC1CCCC1 (stereo not drawn),inactive
19,Nc1nc(Cl)nc2c1ncn2[C@H]1C[C@H](O)[C@@H](CO)O1,inactive

# Experiment: qHTS of pediatric cancer cell lines to identify multiple opportunities for drug repurposing: Primary screen for OHS-50 cells (AID 1347103); note: nearly all actives have a fitted effect of over 40% in size
# Conditions: OHS-50 osteosarcoma viability, CellTiter-Glo luminescence, 48 h; series mostly up to 57.3 µM
# Outline: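 Cells (500-1,000/well) rested 5 h, then received compounds for 48 h; metabolically active cells were measured by CellTiter-Glo luminescence. Final concentrations spanned up to 46 µM (MIPE, 11-point) or 0.59 nM-46 µM (NPC, 8-point) in primary screens, 11-point in follow-ups.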
row,Compound,Potency
1,O=C(OC1C[C@H]2CC[C@@H](C1)[N+]21CCCC1)C(O)(c1ccccc1)c1ccccc1 (stereo partly drawn),inactive
2,C=CCc1cc(OC)c(O)c(C(=O)NCCO)c1,inactive
3,Cc1nc(Nc2ncc(C(=O)Nc3c(C)cccc3Cl)s2)cc(N2CCN(CCO)CC2)n1,24.3 µM (active) and 12.3 µM (active)
4,Cc1nc(-c2ccc(OCC(C)C)c(C#N)c2)sc1C(=O)O,inactive
5,Oc1ccc(OCc2ccccc2)cc1,inactive
6,O=C(NCCO[N+](=O)[O-])c1cccnc1,inactive
7,Cc1ccc(C)c(OCCCC(C)(C)C(=O)O)c1,inactive
8,CC1(C)NC(=O)N(c2ccc([N+](=O)[O-])c(C(F)(F)F)c2)C1=O,inactive
9,CC1(C)C(=O)N(CCN2CCC(C(=O)c3ccc(F)cc3)CC2)c2ccccc21,inactive
10,CCOC(=O)C1=C[C@@H](OC(CC)CC)[C@H](NC(C)=O)[C@@H](N)C1,inactive
11,C[C@@H](N)C1CCC(C(=O)Nc2ccncc2)CC1 (stereo partly drawn),inactive
12,CCOc1cc(CC(=O)N[C@@H](CC(C)C)c2ccccc2N2CCCCC2)ccc1C(=O)O,inactive
13,Cc1cc(=O)oc2cc(O)ccc12,inactive
14,c1ccc2[nH]c(-c3cscn3)nc2c1,inactive
15,CNC[C@@H](O)[C@@H](O)[C@H](O)[C@H](O)CO,inactive
16,Cc1cccc(CN2CCN(C(c3ccccc3)c3ccc(Cl)cc3)CC2)c1 (stereo not drawn),24.6 µM (active) and 24.3 µM (active)
17,COc1c2occc2cc2ccc(=O)oc12,inactive

row,Compound,Potency
1,C[C@]12CCC(=O)C=C1CC[C@@H]1[C@H]2[C@@H](O)C[C@@]2(C)[C@H]1CC[C@]2(O)C(=O)CO,inactive
2,O=C(CCc1ccc(O)cc1)c1c(O)cc(O)cc1O,432 nM (active)
3,Cc1ncc([N+](=O)[O-])n1CC(C)O (stereo not drawn),inactive
4,Cc1cc(=O)c2c(O)c3c(O)cc(=O)c4c3c3c(cc(O)c1c23)C(C)(C)C=4O,1.51 µM (active) and 2.43 µM (active)
5,CN(C)CCc1c[nH]c2ccc(Cn3cncn3)cc12,inactive
6,O=C(O)CCNC(=O)c1ccc(N=Nc2ccc(O)c(C(=O)O)c2)cc1,inactive
7,CCN(CC)C(=S)SSC(=S)N(CC)CC,43.2 nM (active)
8,CC1Cc2ccccc2N1NC(=O)c1ccc(Cl)c(S(N)(=O)=O)c1 (stereo not drawn),inactive
9,O=C(CS(=O)Cc1ccco1)NCC=CCOc1cc(CN2CCCCC2)ccn1 (stereo not drawn),inactive
10,O=P(O)(O)C(O)(Cn1ccnc1)P(=O)(O)O,inactive
11,COc1cc(C(C)=O)ccc1OCCCN1CCC(c2noc3cc(F)ccc23)CC1,21.7 µM (active) and 19.5 µM (active)
12,CC1=C(C(=O)O)N2C(=O)[C@@H](NC(=O)[C@H](N)C3=CCC=CC3)[C@H]2SC1,inactive
13,Cc1ccc(NC(=O)c2ccc(CN3CCN(C)CC3)cc2)cc1Nc1nccc(-c2cccnc2)n1,17400 nM (active)
14,CC[C@]1(O)C[C@H]2CN(CCc3c([nH]c4ccccc34)[C@@](C(=O)OC)(c3cc4c(cc3OC)N(C=O)[C@H]3[C@@](O)(C(=O)OC)[C@H](OC(C)=O)[C@]5(CC)C=CCN6CC[C@]43[C@@H]65)C2)C1,12.2 nM (active) and 12.3 nM (active)
15,COc1ccccc1N1CCN(CCN(C(=O)C2CCCCC2)c2ccccn2)CC1,inactive
16,COc1ccc(C2(C#N)CCC(C(=O)O)CC2)cc1OC1CCCC1 (stereo not drawn),inactive
17,Nc1nc(Cl)nc2c1ncn2[C@H]1C[C@H](O)[C@@H](CO)O1,15300 nM (active)
